Source: PubChem BioAssay
Hits are enriched below; roughly 4.5% of the tested compounds scored in any of these assays.
CSC inhib – blocks cancer stem cells. 300,000 compounds, 1.1% hits. cancer stem cell-like cells viability, luminescence. inhibition, % at 7.5 µM; in the data active means inhibition above about 75%; tested in HMLE shEcad cells
Mdm2 MdmX PPI – inhibitors of human Mdm2/MdmX interaction; O15151+Q00987; SaOS-2 split-luciferase Mdm2/MdmX complementation, luminescence; inhibition, % at 8 µM; 330,000 compounds, 3% hits; AID 485346;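 active means inhibition of at least 50% at 8 µM in the primary screen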
Target sequence (O15151 whole entry, looked up): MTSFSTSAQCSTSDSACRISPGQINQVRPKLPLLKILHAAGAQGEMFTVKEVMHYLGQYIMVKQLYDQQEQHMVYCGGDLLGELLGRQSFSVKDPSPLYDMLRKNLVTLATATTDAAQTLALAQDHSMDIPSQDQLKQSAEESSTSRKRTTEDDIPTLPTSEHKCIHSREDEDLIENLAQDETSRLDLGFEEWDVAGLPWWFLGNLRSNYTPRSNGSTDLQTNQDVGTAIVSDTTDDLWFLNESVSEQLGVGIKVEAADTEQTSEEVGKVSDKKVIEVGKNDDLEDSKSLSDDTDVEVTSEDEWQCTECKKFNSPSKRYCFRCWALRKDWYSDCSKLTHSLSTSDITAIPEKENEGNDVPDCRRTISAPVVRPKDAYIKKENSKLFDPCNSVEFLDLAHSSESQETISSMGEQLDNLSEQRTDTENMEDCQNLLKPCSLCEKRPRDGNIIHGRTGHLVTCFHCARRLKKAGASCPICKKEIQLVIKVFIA
Target sequence (Q00987 whole entry, looked up): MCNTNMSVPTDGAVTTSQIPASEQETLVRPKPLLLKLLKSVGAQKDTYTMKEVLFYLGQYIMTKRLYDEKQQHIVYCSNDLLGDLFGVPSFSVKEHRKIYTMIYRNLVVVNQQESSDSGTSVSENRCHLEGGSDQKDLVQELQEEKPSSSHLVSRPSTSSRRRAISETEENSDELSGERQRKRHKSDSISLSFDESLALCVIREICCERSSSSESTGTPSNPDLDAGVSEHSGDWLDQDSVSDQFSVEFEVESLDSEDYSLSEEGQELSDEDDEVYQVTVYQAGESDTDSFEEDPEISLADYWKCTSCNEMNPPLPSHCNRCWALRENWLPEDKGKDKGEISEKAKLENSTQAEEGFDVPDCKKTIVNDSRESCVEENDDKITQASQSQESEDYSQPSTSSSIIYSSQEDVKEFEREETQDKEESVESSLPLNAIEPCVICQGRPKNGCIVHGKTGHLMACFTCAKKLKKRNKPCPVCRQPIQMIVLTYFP
Gli-Sufu block – blocks Gli-Sufu signaling in a luciferase reporter; AID 588413; Sufu-KO-LIGHT fibroblasts, Gli luciferase reporter luminescence; 340,000 compounds, 0.74% hits; inhibition, % at 5 µM;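 active means inhibition above about 55%, limit read from the data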;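 further: 0% = DMSO-treated cells and 100% = wells with medium but no cells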
Beta cell apopt – blocks beta cell apoptosis; INS-1E cytokine-induced death, ATP luminescence, 48 h; percent of positive-control rescue, neutral wells zero; protection from apoptosis, % (no concentration beside the values); 300,000 compounds, 0.8% hits; AID 435005;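 active means Every replicate reaches about 75%, or at least half do and their mean reaches it too, limit read from the data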;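 further: 0% = cytokine-treated negative control wells and 100% = positive control rescue; higher means more ATP so stronger rescue from cytokine killing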
Jurkat NFkB inh – lowers PMA/ionomycin-induced NF-kB signal in Jurkat cells; PMA/ionomycin-induced NF-kB luciferase reporter, luminescence; inhibition, % at 4 µM; 330,000 compounds, 0.53% hits; AID 435003; in the data active means inhibition above about 50%
697 NFkB inh – inhibitors of the PMA/ionomycin-induced NF-kB reporter in 697 B cells; 697 B-cell NF-kB luciferase reporter, 16 h; inhibition, % at 4 µM; 330,000 compounds, 0.33% hits; AID 435022; in the data active means inhibition above about 35%
Jurkat NFkB conf – lowers PMA/ionomycin-induced NF-kB signal in Jurkat cells | 2,700 compounds, 27% hits | shares compounds with Jurkat NFkB inh | Jurkat NF-kB luciferase, 16 h | inhibition, % at 4 µM | AID 435020;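 active means inhibition reaching about 45% at 4 µM in either replicate, limit read from the data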;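 further: plate controls were PMA/ionomycin stimulated DMSO wells for no effect and unstimulated DMSO wells for full effect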
697 NFkB conf – inhibitors of the PMA/ionomycin-induced NF-kB reporter in 697 B cells, retest. 2,000 compounds, 35% hits. shares compounds with 697 NFkB inh. 697 B-cell NF-kB luciferase, 16 h. inhibition, % at 4 µM; in the data active means inhibition mostly above about 28%, no sharp cut-off; inactive means mostly below about 22%
Mdm2-MdmX conf – human Mdm2/MdmX binding inhibition, confirmed | shares compounds with Mdm2 MdmX PPI | luminescent assay | inhibition, % at 8 µM | 10,000 compounds, 55% hits | AID 489028; in the data active means inhibition above about 40%
FLuc counter – full-length luciferase inhibition in Mdm2/MdmX counter-screen. 6,200 compounds, 77% hits. shares compounds with Mdm2 MdmX PPI. inhibition, % at 8 µM. SaOS-2 full-length luciferase counterscreen, luminescence;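 active means mean inhibition at 8 µM reaching about 37%, which flags the compound as non-specific, limit read from the data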;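 further: p53-null SaOS-2 cells with luciferase driven by a doxycycline-inducible promoter; compound on cells about two nights before reading with doxycycline added after day one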
* marks the source's active call; other numbers are inactive results; i = inactive; . = no result given; + = active, no number.

SMILES	CSC inhib	Mdm2 MdmX PPI	Gli-Sufu block	Beta cell apopt	Jurkat NFkB inh	697 NFkB inh	Jurkat NFkB conf	Mdm2-MdmX conf	FLuc counter	others
CCN(Cc1ccccc1)c1ccc(/C=N/N=C(N)N)cc1	102*	98*	23	.	61*	-37	13	100*	58*
COc1ccccc1C(=O)Nc1nc(-c2ccc(S(=O)(=O)N3CCOCC3)cc2)cs1	41	77*	66*	85*	76*	41*	61*	83*	30	697 NFkB conf=30*
O=C(Nc1ccccc1-c1ccccc1)c1ccc(Cl)c([N+](=O)[O-])c1	1	29	4	2	12	1	.	.	.
COc1ccccc1NC(=O)/C(C#N)=C/C=C/c1ccco1	-2	50*	10	7	59*	0	-7	54*	64*
CCCCc1ccc(N/C(N)=N/c2nc(C)cc(C)n2)cc1	44	66*	50	124*	75*	-40	30	33	.
Cc1cc(C(=O)Nc2sc3c(c2C#N)CCC(C)C3)cs1 (centres undefined)	8	-94	-29	6	-165	-114	-108	.	.
CCOC(=O)N1CCC(NC(=O)c2ccc3c(c2)N=C(C)c2c(C)ccc(C)c2S3)CC1	54	68*	44	21	65*	-42	56*	64*	89*
CC(C)(C)c1ccc(/C=C/C(=O)NC2=NCCS2)cc1	18	-139	-16	.	-161	-204	-80	.	.
Cc1sc(NC(=O)CN2C(=O)NC3(CCCC3)C2=O)nc1-c1ccc(F)cc1	-8	11	3	.	7	12	.	.	.
COc1ccccc1-c1cc(C(F)(F)F)nc(S(=O)(=O)CCCC(=O)Nc2cccnc2Cl)n1	.	.	-1	.	.	.	.	.	.
O=c1[nH]c(CN2CCN(c3ccc(O)cc3)CC2)nc2scc(-c3ccc(Cl)cc3)c12	105*	59*	5	8	60*	-47	20	54*	58*
O=C(CN(C(=O)CCC(=O)Nc1nccs1)c1ccc(F)cc1)NCc1ccccc1	.	17	-11	-1	-2	2	.	.	.
Clc1ccc(Cn2ncc3c(NCc4ccccc4)ncnc32)c(Cl)c1	77*	69*	.	-11	65*	-52	32	69*	39*
CCOC(=O)c1ccc(-c2ccc3oc(-c4ccsc4)cc(=O)c3c2)cc1F	17	16	18	-6	-5	1	.	.	.
CCOC(=O)c1c(C)[nH]c(C)c1C(=O)COC(=O)/C=C/c1ccc(OC)cc1	.	69*	-6	.	51*	-40	17	77*	53*
CCN1C(=O)[C@H]2[C@H]3CN=C(SCc4ccc(C)cc4)N3[C@@](Cc3ccccc3)(C(=O)OC)[C@H]2C1=O	.	-2	4	.	.	-13	.	.	.
CC(C)N1C(=O)C(Cc2nc3ccccc3c(=O)n2-c2ccccc2)c2ccccc21 (centres undefined)	12	-5	10	-2	-13	-20	.	.	.
Clc1cccc(Cl)c1/C=N/Nc1c(Cl)cncc1Cl	.	65*	-16	.	73*	-35	49	64*	22
CC[C@@]1(O)C(=O)OCc2c1cc1n(c2=O)Cc2cc3c(CN(C)C)c(O)ccc3nc2-1	104*	88*	61*	58	73*	-329	95*	88*	52*	697 NFkB conf=-375
Cc1onc(-c2ccccc2)c1C(=O)OCCOc1cccc(Cl)c1	74	52*	-8	.	52*	-15	13	62*	64*
COc1cccc2c1C(=O)O/C2=C/c1ccc2c(c1)OCO2	-7	6	.	12	-63	-342	.	.	.	697 NFkB conf=-446
CCOC(=O)CSc1nc2cc(OC)ccc2cc1C#N	-4	-116	1	-2	-207	-190	-88	.	.
CCc1ccc(NC(=O)c2cc(C(C)C)on2)cc1	3	-130	-40	-8	-215	-155	-128	.	.
CC(=O)c1c(C)[nH]c(C(=O)OCCOc2ccccc2)c1C	15	-11	-77	8	-141	-253	.	.	.	697 NFkB conf=-402
O=C1C=CC(O)(c2cc(=O)c3c(O)cc(O)cc3o2)C=C1	16	99*	47	111*	89*	i	71*	66*	48*	697 NFkB conf=i
SMILES	CSC inhib	Mdm2 MdmX PPI	Gli-Sufu block	Beta cell apopt	Jurkat NFkB inh	697 NFkB inh	Jurkat NFkB conf	Mdm2-MdmX conf	FLuc counter	others
O=c1c([N+](=O)[O-])c(N2CCCCCC2)c2ccccc2n1-c1ccccc1	-3	-1	15	-1	7	12	.	.	.
COc1cc(NS(=O)(=O)c2ccc(OC)c(C)c2C)c(OC)cc1Cl	57	51*	20	29	58*	-44	51*	55*	63*
CCOc1cc(S(=O)(=O)N2CC=C(c3ccc(F)cc3)CC2)c(OCC)cc1-n1cnnn1	47	53*	1	31	56*	-61	23	53*	82*
CN(C)c1ccc(-c2nnc(-c3cccs3)o2)cc1	.	-50	-142	-3	-161	-238	-115	.	.
C=C1C(=O)O[C@@H]2[C@H]1[C@@H](OC(=O)/C(C)=C/C)C/C(C)=C\C(=O)/C=C(\C)[C@@H]2O	2	100*	4	45	88*	-201	34	83*	51*
C[C@H]1CN(S(=O)C(C)(C)C)[C@H](CCO)/C1=C\CCO (some centres undefined)	.	.	-9	.	.	.	.	.	.
CCN1C(=O)[C@H]2[C@@H](c3ccc(-c4ccc(F)cc4)c(OC)c3)N3CCCC[C@@]3(C(=O)OC)[C@H]2C1=O	.	45	-14	-3	-4	1	.	.	.
CCOc1ccc2c(c1)C(C)=CC(C)(C)N2S(=O)(=O)c1ccc(NC(C)=O)cc1	53	62*	65*	45	56*	-156	58*	58*	113*
CCCCn1c(N)c(N(CCOC)C(=O)COC(=O)CSc2cc(C)c3ccccc3n2)c(=O)[nH]c1=O	.	6	-9	-4	14	21	.	.	.
COC(=O)[C@@H]1Cc2c([nH]c3ccccc23)C(C)(C)N1C(=O)CCl	11	100*	21	-6	55*	88*	16	98*	17	697 NFkB conf=69*
COC(=O)c1ccc(C)c(NS(=O)(=O)c2ccc3c(c2)OCCO3)c1	51	64*	49	10	58*	3	52*	60*	78*
